Assay results as given in PubChem BioAssay AID1159580 (chemical genetic matrix, 2015).
Values joined by “and” are separate entries in the source; they are usually repeats but may differ in a detail not shown here. Equal entries are not always repeated. The campaign covered roughly 5,500 compounds. About 2,000 (36%) were called active. Another 18% or so got no clear call; they are omitted. Rule as the data show it: active = normalized growth mostly below about 0.91 (no sharp cut-off); inconclusive = no clear call, values can overlap the other calls; inactive = mostly above about 0.92. Some of the results follow.

Assay: chemical genetic growth profiling, strain panel (AID 1159580);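 also: tested at 20 µM; growth read once vehicle control cultures reached saturation at 30 °C; 1 = growth at the plate median or of vehicle wells; lower values mean less growth of the strain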
Settings: S. cerevisiae deletion strains, growth OD

Measured: normalized growth

NC(N)=NC(N)=Nc1ccccc1
inactive: locus YAL013W, strain DEP1, hits give low values 1.01 and 0.984 | locus YAL021C, strain ccr4, hits give low values 1 | locus YAL026C, strain drs2, hits give low values 0.998 | locus YAL030W, strain snc1, hits give low values 1.01 | locus YAL040C, strain CLN3, hits give low values 1.08 | locus YBL061C, strain skt5, hits give low values 1 | locus YBR009C, strain hhf1, hits give low values 0.979 | locus YBR021W, strain FUR4, hits give low values 1.02 | locus YBR023C, strain chs3, hits give low values 1 | locus YBR171W, strain sec66, hits give low values 1 | locus YBR229C, strain ROT2, hits give low values 1.01 | locus YBR231C, strain swc5, hits give low values 0.987 | locus YBR279W, strain paf1, hits give low values 1 | locus YCL011C, strain gbp2, hits give low values 1 | locus YCL016C, strain dcc1, hits give low values 1 | locus YCL029C, strain bik1, hits give low values 0.995 | locus YCL061C, strain MRC1 (second series), hits give low values 1 | locus YCL061C, strain MRC1, hits give low values 0.993 | locus YCL069W, strain vba3, hits give low values 1 | locus YCR088W, strain abp1, hits give low values 1.01 | locus YDL005C, strain med2, hits give low values 0.998 | locus YDL035C, strain GPR1, hits give low values 1.01 | locus YDL040C, strain nat1, hits give low values 0.991 | locus YDL074C, strain BRE1, hits give low values 1.02 | locus YDL101C, strain DUN1, hits give low values 1.02 | locus YDL134C, strain PPH21, hits give low values 1.01 | locus YDL185W, strain tfp1, hits give low values 0.996 | locus YDL192W, strain arf1, hits give low values 0.998 | locus YDR001C, strain nth1, hits give low values 0.998 | locus YDR069C, strain doa4, hits give low values 0.995 | locus YDR101C, strain arx1, hits give low values 1.02 | locus YDR137W, strain rgp1, hits give low values 0.981 | locus YDR150W, strain NUM1, hits give low values 0.998 | locus YDR159W, strain sac3, hits give low values 0.961 | locus YDR162C, strain NBP2, hits give low values 1.01 | locus YDR195W, strain ref2 0.948 | locus YDR297W, strain sur2, hits give low values 0.999 | locus YDR318W, strain mcm21, hits give low values 0.992 | locus YDR334W, strain swr1, hits give low values 1 | locus YDR335W, strain msn5, hits give low values 1 | locus YDR363W, strain ESC2, hits give low values 1.02 | locus YDR388W, hits give low values 1 | locus YDR392W, strain spt3, hits give low values 0.903 | locus YDR502C, strain sam2, hits give low values 0.993 | locus YEL003W, strain gim4, hits give low values 0.998 | locus YEL037C, strain rad23, hits give low values 1.01 | locus YEL061C, strain CIN8 (second series), hits give low values 0.996 | locus YEL061C, strain CIN8, hits give low values 1.01 | locus YER002W, strain NOP16, hits give low values 1.03 | locus YER015W, strain faa2, hits give low values 0.998 | locus YER016W, strain bim1, hits give low values 0.999 | locus YER110C, hits give low values 0.986 | locus YER111C, strain swi4, hits give low values 0.996 | locus YER155C, strain BEM2 (second series), hits give low values 0.964 | locus YER155C, strain BEM2, hits give low values 1 | locus YER167W, strain BCK2, hits give low values 1.01 | locus YFR010W, strain ubp6, hits give low values 1.01 | locus YGL078C, strain dbp3, hits give low values 0.997 | locus YGL086W, strain mad1, hits give low values 0.997 | locus YGL167C, strain pmr1, hits give low values 0.993 | locus YGL173C, strain kem1, hits give low values 0.991 | locus YGL227W, strain vid30, hits give low values 0.997 | locus YGL240W, strain doc1, hits give low values 0.964 | locus YGL248W, strain PDE1, hits give low values 1.02 | locus YGL253W, strain hxk2, hits give low values 1.01 | locus YGR078C, strain PAC10, hits give low values 1.01 | locus YGR135W, strain pre9, hits give low values 0.995 | locus YGR229C, strain SMI1, hits give low values 0.985 | locus YGR252W, strain gcn5, hits give low values 0.993 | locus YHR013C, strain ard1, hits give low values 0.952 | locus YHR027C, strain rpn1, hits give low values 1 | locus YHR030C, strain SLT2, hits give low values 1.01 and 1 | locus YHR079C, strain IRE1 (second series), hits give low values 0.988 | locus YHR079C, strain IRE1, hits give low values 1 | locus YHR094C, strain hxt1, hits give low values 0.987 | locus YHR129C, strain ARP1, hits give low values 1.01 | locus YHR142W, strain chs7, hits give low values 1.03 | locus YHR200W, strain rpn10, hits give low values 0.997 | locus YIL066C, strain RNR3, hits give low values 1.02 | locus YIL073C, strain SPO22, hits give low values 0.989 | locus YIL125W, strain kgd1, hits give low values 0.988 | locus YIR030C, strain dcg1, hits give low values 0.996 | locus YJL092W, strain hpr5, hits give low values 1 | locus YJL095W, strain BCK1 (second series), hits give low values 1.01 | locus YJL095W, strain BCK1, hits give low values 1.03 and 0.993 | locus YJL115W, strain asf1, hits give low values 1 | locus YJL129C, strain trk1, hits give low values 1.02 | locus YJL134W, strain LCB3, hits give low values 1.01 | locus YJL154C, strain vps35, hits give low values 1.01 | locus YJL164C, strain tpk1, hits give low values 1 | locus YJL166W, strain qcr8, hits give low values 0.992 | locus YJL168C, strain set2, hits give low values 0.994 | locus YJL187C, strain SWE1 (second series), hits give low values 1.02 | locus YJL187C, strain SWE1, hits give low values 1 | locus YJR043C, strain POL32, hits give low values 1.01
